Luciferase inh – inhibitors of firefly (Photinus pyralis) luciferase; Potency, µM (titrated, usually from 115 µM), most hits filed as inhibitors; P08659; purified P. pyralis luciferase, luminescence, biochemical; 2.5% of 76,000 active; AID 1347043; note: nearly all actives have a fitted effect of over 65% in size
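Inhibitors were tested against purified firefly luciferase in a biochemical, low-substrate format (both substrates at 10uM) and luminescence measured with a CCD imager.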
HEK cytotox – HEK 293 cell cytotoxicity. HEK 293 viability, ATP luminescence (CellTiter-Glo), 48-72 h. 6.6% of 94,000 active. Potency, µM (series often up to 115 µM), actives largely listed as inhibitors; note: nearly all actives have a fitted effect of over 60% in size
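ATP-coupled CellTiter-Glo luminescence served as viability read-out, recorded 10 min after reagent addition at room temperature. HEK 293 cells, 250 cells/well, had been incubated with pintool-transferred compound for 48 or 72 hr at 37 degree Celsius.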
hNpr1 antagonist – blocks ANP-stimulated signaling of human Npr1 receptor | P16066 | HEK293 hNpr1 GloSensor cGMP, ANP-stimulated luminescence | Potency, µM (series often up to 46.3 µM), hits mostly inhibitors | 1.6% of 76,000 active; calls by dose curve; note: nearly all actives have a fitted effect of over 60% in size
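Compound pre-incubated 30 min at room temperature on GloSensor-loaded HEK293 cells stably carrying hNpr1 and the pGS-40F cGMP biosensor. Stimulation uses hNppA at 0.1 nM final; luminescence is taken at baseline and 20 min post-agonist.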
GPT2 inhibitor – GPT2 alanine aminotransferase inhibition; Potency, µM (titrated, usually from 57.7 µM), actives largely listed as inhibitors; Recombinant GPT2, coupled pyruvate oxidase/HRP Amplex Red fluorescence; 0.25% of 100,000 active; note: nearly all actives have a fitted effect of over 60% in size
Target sequence (Q8TD30 whole entry, looked up): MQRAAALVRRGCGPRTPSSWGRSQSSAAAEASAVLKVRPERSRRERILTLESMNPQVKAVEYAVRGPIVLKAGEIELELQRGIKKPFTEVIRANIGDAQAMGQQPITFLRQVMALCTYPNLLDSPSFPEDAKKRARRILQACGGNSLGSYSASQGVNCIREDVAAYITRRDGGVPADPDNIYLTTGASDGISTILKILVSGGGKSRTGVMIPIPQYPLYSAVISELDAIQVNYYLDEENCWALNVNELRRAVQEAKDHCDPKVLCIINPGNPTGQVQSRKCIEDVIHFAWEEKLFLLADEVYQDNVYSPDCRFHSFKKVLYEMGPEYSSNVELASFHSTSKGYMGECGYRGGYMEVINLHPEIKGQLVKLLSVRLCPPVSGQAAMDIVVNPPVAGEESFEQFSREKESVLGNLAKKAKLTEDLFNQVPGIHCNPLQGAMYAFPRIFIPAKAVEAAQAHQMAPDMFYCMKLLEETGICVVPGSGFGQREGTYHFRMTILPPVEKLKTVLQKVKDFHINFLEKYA
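Fluorescence of coupled pyruvate oxidase/HRP/Amplex Red system (50uM Amplex, 30 min, dark) reports pyruvate formed by GPT2. Enzyme reaction: 10ng/uL GPT2, 2mM L-alanine, 250uM a-KG, 30 min room temperature, pH 7.5; 50uM AOA control.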
NIH3T3 tox – NIH 3T3 cell cytotoxicity; 4.3% of 94,000 active; NIH 3T3 viability, CellTiter-Glo ATP luminescence, 48-72 h; AID 1345082; Potency, µM (titrated, usually from 96.7 µM), usual class: inhibitors; note: nearly all actives have a fitted effect of over 55% in size
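Viability of NIH 3T3 cells after 48 or 72 hr compound treatment at 37 °C was assessed by CellTiter-Glo, with luminescence imaged following a 10 min room-temperature step.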
Numbers stand for hits; . = inactive; ? = inconclusive; / = not tested or not shown. A selection: hits, their analogues and other compounds. The true share with any hit is near 10%. Unless noted, calls come from the whole dose curve; as a rule, active = well fitted curve in the direction sought with a large enough effect; inconclusive = small, poorly fitted or top-dose-only effect, or another doubt; inactive = no such curve, though single readings can be large; an effect the other way counts as inactive or inconclusive.

SMILES	Luciferase inh	HEK cytotox	hNpr1 antagonist	GPT2 inhibitor	NIH3T3 tox
COc1cc2c(cc1OCc1ccccc1)NC(=O)C21CCN(Cc2cccc(O)c2)CC1	?	35.5µM	.	.	22.4µM
CN[C@@H]1Cc2cccc3[nH]c(=O)n(c23)C1	/	/	/	.	/
CC(C)CN1Cc2ccccc2-n2ccnc2C12CCN(C(=O)c1ccn[nH]1)CC2	.	39.8µM	.	.	.
COc1ccc(NC(=O)NC[C@H]2C[C@@H]3CCN2C[C@@H]3c2cc(C3CCCC3)nn2C)cc1	.	?	.	.	?
COc1cc2c(cc1OCC1CC1)NC(=O)C21CCN(c2ncc(F)cn2)CC1	.	?	.	.	?
Cn1nc(C2CCCCC2)cc1[C@H]1CN2CC[C@H]1C[C@@H]2CN	.	100µM	.	.	?
Cc1ccccc1S(=O)(=O)N1[C@H]2CC[C@@H]1c1cnc(-c3ccc(F)cc3)nc1C2	.	28.2µM	?	.	?
CC(C)CN1Cc2ccccc2-n2ccnc2C12CCN(C(=O)c1cccs1)CC2	.	44.7µM	.	.	?
CN(CCc1ccccn1)C[C@H]1CN2CC[C@H]1C[C@@H]2CNC(=O)Nc1ccccc1	.	.	.	.	.
Cn1nc(-c2ccc3ccccc3c2)cc1[C@H]1CN2CC[C@H]1C[C@@H]2COC(=O)Nc1ccccc1	?	20µM	.	?	17.8µM
Cn1cc(C(=O)N2[C@H]3CC[C@@H]2c2cnc(-c4ccccc4)nc2C3)cn1	.	?	.	.	?
CN1Cc2ccccc2-n2ccnc2C12CCN(C(=O)c1cccc(F)c1)CC2	.	.	.	.	.
CCC(CC)c1cc([C@H]2CN3CC[C@H]2C[C@@H]3CNC(=O)C2CC2)nc(-c2ccncc2)n1	.	.	.	.	.
CC[C@H]1CN2CC[C@H]1C[C@@H]2CNC(=O)Nc1cc(OC)cc(OC)c1	.	.	.	.	?
COc1cc2c(cc1Oc1ccccc1)NC(=O)C21CCN(c2ncc(F)cn2)CC1	.	89.1µM	.	.	?
CSc1cccc(NC(=O)NC[C@H]2C[C@@H]3CCN2C[C@@H]3CN2CCN(c3ccccc3)CC2)c1	.	22.4µM	.	.	20µM
O=[N+]([O-])c1ccc(Cl)nc1N1CC2CCC(C1)N2CC(F)(F)F	/	39.8µM	/	?	?
CSc1cccc(NC(=O)NC[C@H]2C[C@@H]3CCN2C[C@@H]3CN(C)CCc2ccccn2)c1	.	?	.	.	79.4µM
Cc1nc(-c2cccs2)cc([C@H]2CN3CC[C@H]2C[C@@H]3CNC(=O)C(C)(C)C)n1	.	?	.	.	?
COc1ccc(-c2cc([C@H]3CN4CC[C@H]3C[C@@H]4COC(=O)NC(C)C)n(C)n2)cc1	.	.	.	.	.
Cc1cc(CN2CC3(C2)C(=O)Nc2ccccc23)no1	/	?	/	.	.
O=C(Nc1ccccc1)OC[C@H]1C[C@@H]2CCN1C[C@@H]2c1cc(C2CCCC2)nc(-c2ccncc2)n1	?	3.98µM	?	.	7.94µM
COc1cc2c(cc1CCc1ccccc1)N(C(=O)COc1ccccc1)CC21CCN(C(C)=O)CC1	.	.	.	.	?
COc1ccc(CNC[C@H]2C[C@@H]3CCN2C[C@@H]3c2cc(C3CCCC3)nn2C)cc1	.	.	.	.	.
COc1ccc(NC(=O)OC[C@H]2C[C@@H]3CCN2C[C@@H]3c2cc(C3CCCC3)nc(-c3ccncc3)n2)cc1	.	14.1µM	?	.	?
SMILES	Luciferase inh	HEK cytotox	hNpr1 antagonist	GPT2 inhibitor	NIH3T3 tox
N#Cc1cccc(NC(=O)NC[C@H]2C[C@@H]3CCN2C[C@@H]3CN2CCSCC2)c1	.	?	.	.	?
COc1cc2c(cc1CCc1ccccc1)N(C(=O)Cc1ccc3c(c1)OCO3)CC21CCN(C(C)=O)CC1	.	.	.	.	?
O=[S+]1([O-])NCC2(CCN(Cc3cccs3)C2)Oc2ncccc21 (stereo not given)	/	.	/	.	.
O=C(c1ccsc1)N1[C@H]2CC[C@@H]1c1cnc(-c3ccccc3)nc1C2	.	.	?	.	.
COc1cc2c(cc1CCc1ccccc1)N([S+](=O)([O-])c1ccc3c(c1)CCO3)CC21CCN(C(C)=O)CC1	.	?	.	.	25.1µM
C=C[C@H]1CN2CC[C@H]1C[C@@H]2CNCc1ccccc1	.	.	.	.	.
COc1ccc(CC(=O)N2CC3(CCN(C)CC3)c3cc(OC)c(OCc4ccccc4)cc32)cc1	.	31.6µM	.	.	?
COc1cc2c(cc1OCc1ccccc1)N(C(=O)COc1ccccc1)CC21CCN(C)CC1	.	28.2µM	.	.	22.4µM
COc1cc2c(cc1OCC1CC1)NC(=O)C21CCN(Cc2ccccc2O)CC1	.	?	.	.	39.8µM
CCCc1nc(C(=O)N2C[C@@H](c3ccc(F)cc3)[C@@H]3[C@H]2C2CCN3CC2)cs1	.	.	.	.	.
CCCN(CCC)[C@@H]1CCc2ccc(O)cc2C1	/	/	/	.	/
c1ccc(CN2CCOC[C@H]3CCNC[C@H]32)cc1	.	.	.	.	.
COc1cc2c(cc1OCc1ccccc1)NC(=O)C21CCN(C(=O)c2cccnc2)CC1	.	50.1µM	?	.	?
Cc1ccccc1-c1ccc2n(c1=O)C[C@H]1C[C@@H]2CN(C(=O)c2cnccn2)C1	.	89.1µM	.	.	.
CN1Cc2ccccc2-n2ccnc2C12CCN(C(=O)c1ccccn1)CC2	.	.	.	.	.
COc1cc2c(cc1OC1CCCC1)NC(=O)C21CCN(Cc2cccc(O)c2)CC1	.	89.1µM	.	.	25.1µM
Cn1nc(C2CCCCC2)cc1[C@H]1CN2CC[C@H]1C[C@@H]2CO	.	?	.	.	?
CC(C)(C)c1ccc(NC(=O)OC[C@H]2C[C@@H]3CCN2C[C@@H]3c2cc(C3CCCC3)nc(-c3ccncc3)n2)cc1	?	20µM	.	.	20µM
COc1ccc(NC(=O)OC[C@H]2C[C@@H]3CCN2C[C@@H]3c2cc(-c3ccccc3OC)nn2C)cc1	.	.	.	.	.
CCn1ccc(C(=O)N2CCC3(CC2)c2nccn2-c2ccccc2CN3CC(C)C)n1	.	44.7µM	.	.	?

Screens as filed in PubChem BioAssay.
